# SKKanGAS inh: S. pyogenes SKKanGAS growth inhibitors in kanamycin, primary screen, streptokinase expression inhibitor project, SKKanGAS strain, BacTiter-Glo luminescence; inhibition, % at 7.5 µM; 300,000 tested, 1.3% active; 6 h;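 active = mean replicate score, as percent of positive control median, at least 50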;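 note: strain carries kanamycin resistance gene driven by streptokinase promoter and grows in 40 µg/ml kanamycin; loss of luminescence reflects streptokinase promoter inhibition or plain growth inhibition; 0% = median of DMSO wells and 100% = positive control at its reference dose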
# tim23-1 inh: growth inhibitors of tim23-1 mutant yeast, primary screen, luminescence, uHTS; S. cerevisiae tim23-1 growth, BacTiter-Glo luminescence, 24 h; inhibition, % at 20 µM; 330,000 tested, 1.3% active; AID 463212, 2010;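 active = growth inhibition of the mutant yeast at or above 50%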;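 note: temperature-sensitive mutant grown at 25 °C; plate controls were DMSO-treated mutant yeast for no effect and medium wells lacking yeast for full effect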
# EBI2 antag: EBI2 receptor antagonists, beta-arrestin recruitment, primary screen, cell-based, luminescence, 7a,25-OHC stimulation, uHTS; AID 651636, 2012; 360,000 tested, 0.81% active; 7a,25-OHC stimulated; inhibition, % at 5 µM; in the data active = inhibition above about 38%;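 note: enzyme fragment complementation signal reports receptor beta-arrestin coupling in cells; 0% = agonist plus DMSO wells and 100% = wells without agonist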
# Target sequence (P32249 whole entry, looked up, the tested form may be a part): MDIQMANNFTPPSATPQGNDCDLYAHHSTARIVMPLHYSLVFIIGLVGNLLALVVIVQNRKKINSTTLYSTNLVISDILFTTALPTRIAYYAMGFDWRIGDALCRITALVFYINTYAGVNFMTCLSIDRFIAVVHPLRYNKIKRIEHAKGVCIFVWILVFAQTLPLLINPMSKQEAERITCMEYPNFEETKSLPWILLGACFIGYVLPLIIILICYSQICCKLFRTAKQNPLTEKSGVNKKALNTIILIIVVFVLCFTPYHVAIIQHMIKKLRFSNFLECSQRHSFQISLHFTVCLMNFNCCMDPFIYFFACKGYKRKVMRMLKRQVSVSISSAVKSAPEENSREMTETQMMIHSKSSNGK
# TIM10 inh: growth inhibitors of isogenic TIM10 control yeast, primary screen, counter-screen for tim10-1 yeast inhibitor project, luminescence, uHTS | 330,000 tested, 1.4% active | S. cerevisiae TIM10 strain growth, BacTiter-Glo luminescence, 24 h | inhibition, % at 10 µM | AID 463195, 2010;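 active = inhibition of 40% or more at the single tested concentration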;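 note: wild-type TIM10 isogenic control strain grown at permissive 25 °C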
# tim10-1 inh: growth inhibitors of tim10-1 mutant yeast, primary screen, luminescence, uHTS | S. cerevisiae tim10-1 ts strain growth, BacTiter-Glo, 24 h | 330,000 tested, 2.2% active | inhibition, % at 20 µM;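 active = inhibition of at least 40%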;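 note: mutant grown at 25 °C; 0% = DMSO wells with yeast and 100% = wells holding no yeast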
# PfHsp90 set2: growth inhibition of PfHsp90-expressing yeast, primary screen, antimalarial PfHsp90 inhibitor project, S. cerevisiae, BacTiter-Glo luminescence, single point, set 2 | BacTiter-Glo ATP, 48 h; yeast lacking PDR1 and PDR3 efflux regulators | inhibition, % at 9.4 µM | 310,000 tested, 0.32% active | AID 504621, 2011;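 active = every replicate shows inhibition above about 80%, whatever the replicate mean, limit read from the data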;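 note: 0% = DMSO neutral controls and 100% = 20 µM radicicol positive controls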
# tim23-1 confirm: tim23-1 mutant yeast growth inhibitors, confirmation, luminescence, single concentration; shares compounds with tim23-1 inh; S. cerevisiae tim23-1 growth, BacTiter-Glo luminescence, 24 h; inhibition, % at 20 µM; 4,400 tested, 83% active; AID 463218, 2010;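 active = inhibition above about 39% in either of two replicate wells at 20 µM, limit read from the data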;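 note: temperature-sensitive tim23-1 mutant grown at 25 °C; 0% = DMSO wells with yeast and 100% = medium wells without yeast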
# The depositor's hits bear a star; x = not tested or not shown; + = active, no number. In the library only some 4.7% were active in any assay of this set; here they are far more common.
SMILES,SKKanGAS inh,tim23-1 inh,EBI2 antag,TIM10 inh,tim10-1 inh,PfHsp90 set2,tim23-1 confirm
c1ccc(-c2nc(NCc3cccs3)c3ccccc3n2)cc1,16,51*,-27,28,-4,43,46*
Cc1onc(-c2ccccc2)c1-c1nc2ccccc2c(=O)o1,20,49,8,30,40,-18,x
Cc1nc(NCCN2CCOCC2)c2oc3ccccc3c2n1,-5,-4,-9,-6,-6,-28,x
COc1ccc(CN2C(=O)C(CC(=O)NC3CCCC3)CC(C(=O)N3CCOCC3)=C2C)cc1 (stereo not drawn),x,x,-5,x,x,x,x
O=C(OCC(=O)N1CCC(Cc2ccccc2)CC1)c1ccc(O)cc1,x,x,-7,x,x,x,x
COc1ccc(C(=O)c2sc(Nc3ccccc3F)nc2N)cc1,-3,50*,34,6,23,-24,54*
O=C1CCCC2=C1C(c1ccccc1)CC(=O)N2c1ccc(F)cc1F (stereo not drawn),-3,25,-9,32,17,x,x
Cc1cc(/C=N\NC(=O)CC(=O)NC2CCCCC2)c(C)n1-c1cccc(Cl)c1Cl,9,27,2,8,10,-22,x
Cc1ccc2nc(-c3ccc(NC(=S)NC4CC(C)(C)NC(C)(C)C4)cc3)sc2c1,58*,70*,22,29,25,21,67*
Cc1cccc(/N=C/c2c(O)ccc3oc4c(c23)CCCC4)n1,7,70*,-3,37,37,-5,74*
CN1c2ccccc2C(=O)C(=C2SCCCS2)S1(=O)=O,-6,53*,-1,38,25,0,54*
COc1ccc(CNc2ccc(S(=O)(=O)N3CCN(C)CC3)cn2)cc1OC,0,13,6,-1,-1,x,x
COc1ccc(NC(=O)C#Cc2ccccc2)cc1,0,51*,26,24,-26,-11,55*
CC(C)CCSc1nc(N2CCOCC2)c2c(c1C#N)CC(C)(C)OC2,0,60*,24,0,8,-16,20
O=C(/C=C/c1cccnc1)c1ccccc1O,2,51*,9,-4,36,-35,50*
CCCCCCCCNC(=S)NCCN1CCCCC1,10,x,11,x,x,19,x
c1ccc(Nc2nc(-c3cccs3)cs2)nc1,-2,57*,0,29,17,-13,34
Cc1ccc(NC(=O)c2cnc(N3CCN(c4ccccn4)CC3)c3ccccc23)c(Br)c1,-4,x,-16,x,x,-36,x
Cc1ccccc1OCc1nc2ccccc2c(=O)n1/N=C/c1c[nH]c2ccccc12,7,-21,11,-4,0,-14,x
Cc1cc(Cl)ccc1NC(=O)CCC(=O)N/N=C/c1cc([N+](=O)[O-])ccc1O,7,-18,15,-14,2,4,x
Clc1ccc(-c2ccccc2)cn1,x,4,1,-2,8,-1,x
CC(Oc1ccccc1F)C(=O)Nc1ccc2ccccc2c1 (stereo not drawn),-7,9,29,11,10,x,x
CS(=O)(=O)N1CCC(C(=O)Nc2cc(Cl)cc(Cl)c2)CC1,-2,9,-11,-4,7,2,x
CN(Cc1ccccc1)C(=O)CN1CCN(S(=O)(=O)c2ccc(Cl)c(Cl)c2)CC1,x,52*,1,16,19,21,33
O=C(O)c1cc(/C=C/c2ccc(N3CCOCC3)cc2)nc2ccccc12,x,52*,-4,17,32,x,41*
SMILES,SKKanGAS inh,tim23-1 inh,EBI2 antag,TIM10 inh,tim10-1 inh,PfHsp90 set2,tim23-1 confirm
C/C(=N\Nc1ccc(F)cc1F)c1ccccc1O,9,19,10,0,29,7,x
COc1ccc(OC)c(NC(=O)c2nc(S(=O)(=O)Cc3ccccc3)ncc2Cl)c1,-12,73*,85*,34,11,100*,-43
CCn1c(O)c(N=NC(=O)c2ccc(CSc3nncn3C)cc2)c2ccccc21,-4,6,6,-6,2,-6,x
CC1(C(=O)Nc2nccs2)Cc2ccccc2C(=O)O1 (stereo not drawn),-9,19,-3,0,4,x,x
COc1cc(/C=C/[N+](=O)[O-])ccc1OC(=O)c1cc2ccccc2oc1=O,1,80*,-8,25,21,106*,73*
O=c1c2ccccc2nc(-c2cccc(Cl)c2)n1O,-8,59*,0,36,15,-118,59*
Nc1ncnc2c1ncn2[C@@H]1O[C@H](C(=O)N(CCC2=CCCCC2)CC2CC2)[C@@H](O)[C@H]1O,x,x,-8,x,x,x,x
Cc1ccc(S(=O)(=O)N2C(=O)[C@@H]3Cc4ccccc4CN3C2=O)cc1,-9,51*,4,14,23,11,41*
O=C(c1cccnc1)C1Cc2ccccc2C1=O (stereo not drawn),-3,54*,-7,13,2,29,52*
C#CCOCCOCCOCCNc1nc(N2CCN(C(=O)CCCCCCCCCCNC(=O)Cn3cc(CCCCCN)nn3)CC2)nc(N2CCN(C(=O)CCCCCCCCCCNC(=O)[C@H](CO)n3cc(CCCCCN)nn3)CC2)n1,x,53*,0,11,34,11,45*
CCCCCc1ccc(OCCCC[n+]2ccc(C)cc2)c(CCCCC)c1,-15,53*,2,-240,-6,-60,15
CCOc1c2ccoc2nc2c(OC)c(OC)ccc12,-1,61*,3,34,27,31,65*
CCC(C)Nc1nc(Cl)nc(N(C#N)CN2C(=O)c3ccccc3S2(=O)=O)n1 (stereo not drawn),6,17,10,10,23,-8,x
COC(=O)c1c(N)[nH]c(C(=O)c2ccccc2)c1-c1ccccc1Br,x,x,-2,x,x,x,x
Cc1ccc(S(=O)(=O)NCc2ccccc2)cc1C(=O)NCC(=O)Nc1c(C)cccc1C,x,x,-5,x,x,x,x
COC(=O)c1cc2c(ccn2-c2ccc(F)cc2)n1Cc1ccc(C#N)cc1,-3,7,41,0,4,-23,x
Cc1nc(-c2ccc(S(=O)(=O)Nc3cccc(S(N)(=O)=O)c3)s2)cs1,6,-2,10,-23,-19,-8,x
CC1CCN(c2cc(N3CCN(C(=O)c4ccc(F)c(F)c4)CC3)c([N+](=O)[O-])cc2F)CC1,17,15,22,21,18,21,x
COc1ccc(C(=O)Nc2nc3ccccc3s2)c(OC)c1,53*,63*,50*,20,33,58,75*
C=CCC1Cc2c(Br)cccc2C(CC=C)N1 (stereo not drawn),9,53*,2,20,33,10,46*
FC(F)(F)c1ccccc1/C=N/n1c(COc2ccccc2)n[nH]c1=S,8,50*,0,24,26,20,37
CCOc1ccc2nc(N/C(N)=N/C(=S)Nc3cccc(C)c3)nc(C)c2c1,21,25,26,18,31,7,x

# Compound activity (PubChem)
